# Tests used:
# Experiment in all cases: DAPPL (digital affinity profiling via proximity ligation, sequencing); 10 mM Tris-HCl pH 7.5, 50 mM NaCl, 1 mM DTT, 4% glycerol, room temperature, 30 min; GST-TFs on glutathione beads, 16-mer random dsDNA library, 0.1% formaldehyde crosslink after washing; high values mean tight binding
# [1] = target: T1, FLI1 (Homo sapiens, UniProt Q01543 1-452); conditions: protein: recombinant; tags: N-terminal GST; dsDNA, one strand shown
# T1 sequence: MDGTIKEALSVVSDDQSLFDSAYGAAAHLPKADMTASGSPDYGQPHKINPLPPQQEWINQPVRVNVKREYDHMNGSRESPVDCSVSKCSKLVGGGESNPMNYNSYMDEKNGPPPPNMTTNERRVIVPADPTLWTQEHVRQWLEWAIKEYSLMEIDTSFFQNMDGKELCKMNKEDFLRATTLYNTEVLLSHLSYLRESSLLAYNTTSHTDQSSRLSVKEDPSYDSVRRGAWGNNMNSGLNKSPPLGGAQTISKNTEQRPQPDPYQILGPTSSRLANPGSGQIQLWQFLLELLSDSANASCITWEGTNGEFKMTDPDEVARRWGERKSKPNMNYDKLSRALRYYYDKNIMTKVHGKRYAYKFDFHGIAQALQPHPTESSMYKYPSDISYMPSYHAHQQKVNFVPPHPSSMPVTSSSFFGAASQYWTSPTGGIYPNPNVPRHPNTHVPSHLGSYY
# How it was run: (§1)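 GST fusions of human transcription factors were expressed in yeast and captured with glutathione beads. Once given DNA barcodes and pooled alongside a tag-only sample, they were incubated for 30 min at room temperature with 200 nmole of a random double-stranded 16-mer DNA library in Tris/NaCl/DTT/glycerol buffer, then washed, crosslinked (0.1% formaldehyde), proximity-ligated, PCR-amplified and sequenced on an Illumina NextSeq500. The binding signal of each hexamer is its read frequency for a factor divided by its frequency for the tag-only sample.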
# [2] = target: T2, ELK1 (Homo sapiens, UniProt P19419 1-428); conditions: protein: recombinant; tags: N-terminal GST; dsDNA, one strand shown
# T2 sequence: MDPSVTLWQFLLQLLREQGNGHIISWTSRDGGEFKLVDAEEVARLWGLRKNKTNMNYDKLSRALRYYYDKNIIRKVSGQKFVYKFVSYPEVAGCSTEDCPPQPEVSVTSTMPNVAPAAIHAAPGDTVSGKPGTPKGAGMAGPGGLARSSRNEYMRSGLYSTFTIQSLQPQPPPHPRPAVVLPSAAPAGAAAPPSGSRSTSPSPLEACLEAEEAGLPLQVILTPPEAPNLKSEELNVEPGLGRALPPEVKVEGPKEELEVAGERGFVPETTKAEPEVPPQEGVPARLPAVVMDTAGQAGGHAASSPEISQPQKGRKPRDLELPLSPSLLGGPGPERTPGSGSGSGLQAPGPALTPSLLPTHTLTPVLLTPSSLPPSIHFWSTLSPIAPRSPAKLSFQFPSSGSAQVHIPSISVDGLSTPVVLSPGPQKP
# How it was run: as §1
# [3] = target: T3, GABPA (Homo sapiens, UniProt Q06546 1-454); conditions: protein: recombinant; tags: N-terminal GST; dsDNA, one strand shown
# T3 sequence: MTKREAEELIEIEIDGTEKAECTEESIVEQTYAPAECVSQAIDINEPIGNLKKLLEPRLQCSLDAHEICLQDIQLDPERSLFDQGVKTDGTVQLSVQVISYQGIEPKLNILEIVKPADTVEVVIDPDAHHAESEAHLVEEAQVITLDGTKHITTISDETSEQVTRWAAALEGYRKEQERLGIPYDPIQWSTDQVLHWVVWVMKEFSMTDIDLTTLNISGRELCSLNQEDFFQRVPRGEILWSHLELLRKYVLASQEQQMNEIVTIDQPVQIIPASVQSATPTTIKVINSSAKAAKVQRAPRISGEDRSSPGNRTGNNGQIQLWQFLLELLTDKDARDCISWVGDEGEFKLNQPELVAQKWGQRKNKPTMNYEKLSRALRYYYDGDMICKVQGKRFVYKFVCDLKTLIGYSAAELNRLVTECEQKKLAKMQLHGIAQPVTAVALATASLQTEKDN
# How it was run: as §1
# [4] = target: T4, ERG (Homo sapiens, UniProt P11308 1-479); conditions: protein: recombinant; tags: N-terminal GST; dsDNA, one strand shown
# T4 sequence: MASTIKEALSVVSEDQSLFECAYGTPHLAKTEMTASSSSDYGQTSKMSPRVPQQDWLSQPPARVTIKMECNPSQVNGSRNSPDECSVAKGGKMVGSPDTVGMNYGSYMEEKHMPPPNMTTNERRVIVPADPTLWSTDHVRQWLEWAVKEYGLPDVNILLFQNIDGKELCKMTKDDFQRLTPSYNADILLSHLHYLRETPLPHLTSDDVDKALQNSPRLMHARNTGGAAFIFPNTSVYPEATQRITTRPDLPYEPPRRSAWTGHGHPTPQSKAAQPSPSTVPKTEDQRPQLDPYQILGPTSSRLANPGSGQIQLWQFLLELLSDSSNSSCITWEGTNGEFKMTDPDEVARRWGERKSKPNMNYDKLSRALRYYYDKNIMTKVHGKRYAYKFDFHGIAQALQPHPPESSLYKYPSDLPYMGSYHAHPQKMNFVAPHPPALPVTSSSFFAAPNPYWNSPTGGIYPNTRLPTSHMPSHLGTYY
# How it was run: as §1
# [5] = target: ELF1 (Homo sapiens, UniProt P32519 1-619); conditions: protein: recombinant; tags: N-terminal GST; dsDNA, one strand shown
# Chain of ELF1 (P32519 whole entry): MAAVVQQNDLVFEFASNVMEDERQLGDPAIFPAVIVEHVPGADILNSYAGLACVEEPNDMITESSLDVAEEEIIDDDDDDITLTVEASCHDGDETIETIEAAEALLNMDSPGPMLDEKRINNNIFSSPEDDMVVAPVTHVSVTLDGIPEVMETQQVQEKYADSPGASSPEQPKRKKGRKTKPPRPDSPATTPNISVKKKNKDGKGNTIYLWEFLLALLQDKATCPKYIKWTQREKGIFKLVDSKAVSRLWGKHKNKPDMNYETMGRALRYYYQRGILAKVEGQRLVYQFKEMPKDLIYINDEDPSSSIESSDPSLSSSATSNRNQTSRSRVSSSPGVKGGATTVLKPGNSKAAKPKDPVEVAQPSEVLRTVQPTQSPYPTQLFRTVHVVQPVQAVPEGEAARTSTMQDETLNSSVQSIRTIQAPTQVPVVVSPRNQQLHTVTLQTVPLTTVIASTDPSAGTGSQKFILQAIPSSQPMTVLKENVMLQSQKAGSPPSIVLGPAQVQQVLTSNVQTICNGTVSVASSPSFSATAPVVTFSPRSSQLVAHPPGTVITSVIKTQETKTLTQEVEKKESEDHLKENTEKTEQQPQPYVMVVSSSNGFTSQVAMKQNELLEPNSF
# How it was run: as §1
# [6] = target: T5, EHF (Homo sapiens, UniProt Q9NZC4 1-300); conditions: protein: recombinant; tags: N-terminal GST; dsDNA, one strand shown
# T5 sequence: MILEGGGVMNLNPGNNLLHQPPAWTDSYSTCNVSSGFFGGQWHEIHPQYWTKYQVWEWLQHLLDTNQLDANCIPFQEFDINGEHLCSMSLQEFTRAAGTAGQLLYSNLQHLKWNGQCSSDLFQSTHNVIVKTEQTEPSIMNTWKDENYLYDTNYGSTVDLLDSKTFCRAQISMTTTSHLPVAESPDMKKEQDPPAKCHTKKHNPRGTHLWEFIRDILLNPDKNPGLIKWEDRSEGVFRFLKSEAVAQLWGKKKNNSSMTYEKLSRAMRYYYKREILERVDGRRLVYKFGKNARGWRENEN
# How it was run: as §1
# [7] = target: SPI1 (Homo sapiens, UniProt P17947 1-270); conditions: protein: recombinant; tags: N-terminal GST; dsDNA, one strand shown
# How it was run: as §1
# [8] = target: SPIB (Homo sapiens, UniProt Q01892 1-262); conditions: protein: recombinant; tags: N-terminal GST; dsDNA, one strand shown
# Chain of SPIB (Q01892 whole entry): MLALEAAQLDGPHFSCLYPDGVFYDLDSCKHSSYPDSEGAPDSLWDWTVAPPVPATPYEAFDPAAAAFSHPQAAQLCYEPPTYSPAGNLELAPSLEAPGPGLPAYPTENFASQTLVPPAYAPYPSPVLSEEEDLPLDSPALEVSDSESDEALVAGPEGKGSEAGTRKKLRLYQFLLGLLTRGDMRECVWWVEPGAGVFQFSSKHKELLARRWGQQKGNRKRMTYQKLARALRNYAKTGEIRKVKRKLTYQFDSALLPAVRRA
# How it was run: as §1
# [9] = target: T6, ELK3 (Homo sapiens, UniProt P41970 1-407); conditions: protein: recombinant; tags: N-terminal GST; dsDNA, one strand shown
# T6 sequence: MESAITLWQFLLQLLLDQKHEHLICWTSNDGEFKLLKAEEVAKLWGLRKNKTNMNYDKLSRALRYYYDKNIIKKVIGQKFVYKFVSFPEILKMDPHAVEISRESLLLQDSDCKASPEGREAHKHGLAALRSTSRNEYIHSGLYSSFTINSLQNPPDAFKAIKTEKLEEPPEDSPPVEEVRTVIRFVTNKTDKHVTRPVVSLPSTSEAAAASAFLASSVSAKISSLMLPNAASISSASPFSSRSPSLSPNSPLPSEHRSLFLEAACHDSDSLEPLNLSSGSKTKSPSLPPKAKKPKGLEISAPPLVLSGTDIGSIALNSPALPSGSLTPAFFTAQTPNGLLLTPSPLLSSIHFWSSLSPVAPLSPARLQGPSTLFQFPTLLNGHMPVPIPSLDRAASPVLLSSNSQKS
# How it was run: as §1
# [10] = target: T7, FEV (Homo sapiens, UniProt Q99581 1-238); conditions: protein: recombinant; tags: N-terminal GST; dsDNA, one strand shown
# T7 sequence: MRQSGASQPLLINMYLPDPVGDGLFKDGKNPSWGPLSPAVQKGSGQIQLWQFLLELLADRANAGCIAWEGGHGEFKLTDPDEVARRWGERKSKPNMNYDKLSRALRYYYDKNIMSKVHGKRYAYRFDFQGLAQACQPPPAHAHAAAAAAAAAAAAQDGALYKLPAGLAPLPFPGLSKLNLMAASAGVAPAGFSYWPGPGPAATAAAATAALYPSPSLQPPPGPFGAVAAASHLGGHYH
# How it was run: as §1
# [11] = target: ETV5 (Homo sapiens, UniProt P41161 1-510); conditions: protein: recombinant; tags: N-terminal GST; dsDNA, one strand shown
# Chain of ETV5 (P41161 whole entry): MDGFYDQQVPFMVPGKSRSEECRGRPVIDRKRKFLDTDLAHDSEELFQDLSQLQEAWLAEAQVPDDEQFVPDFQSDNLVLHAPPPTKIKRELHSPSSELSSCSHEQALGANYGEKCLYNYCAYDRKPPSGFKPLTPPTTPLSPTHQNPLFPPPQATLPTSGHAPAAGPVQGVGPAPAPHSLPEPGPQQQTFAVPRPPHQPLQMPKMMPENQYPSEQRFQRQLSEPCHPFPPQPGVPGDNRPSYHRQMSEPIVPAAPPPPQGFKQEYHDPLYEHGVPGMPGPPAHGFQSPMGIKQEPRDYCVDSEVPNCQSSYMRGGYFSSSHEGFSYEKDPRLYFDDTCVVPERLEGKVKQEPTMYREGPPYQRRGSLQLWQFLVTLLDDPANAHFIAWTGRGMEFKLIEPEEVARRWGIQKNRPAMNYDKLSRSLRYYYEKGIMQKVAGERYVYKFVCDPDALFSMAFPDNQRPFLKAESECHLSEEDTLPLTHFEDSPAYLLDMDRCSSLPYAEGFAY
# How it was run: as §1
# [12] = target: HSF1 (Homo sapiens, UniProt Q00613 1-529); conditions: protein: recombinant; tags: N-terminal GST; chain copies: 3; dsDNA, one strand shown
# Chain of HSF1 (Q00613 whole entry): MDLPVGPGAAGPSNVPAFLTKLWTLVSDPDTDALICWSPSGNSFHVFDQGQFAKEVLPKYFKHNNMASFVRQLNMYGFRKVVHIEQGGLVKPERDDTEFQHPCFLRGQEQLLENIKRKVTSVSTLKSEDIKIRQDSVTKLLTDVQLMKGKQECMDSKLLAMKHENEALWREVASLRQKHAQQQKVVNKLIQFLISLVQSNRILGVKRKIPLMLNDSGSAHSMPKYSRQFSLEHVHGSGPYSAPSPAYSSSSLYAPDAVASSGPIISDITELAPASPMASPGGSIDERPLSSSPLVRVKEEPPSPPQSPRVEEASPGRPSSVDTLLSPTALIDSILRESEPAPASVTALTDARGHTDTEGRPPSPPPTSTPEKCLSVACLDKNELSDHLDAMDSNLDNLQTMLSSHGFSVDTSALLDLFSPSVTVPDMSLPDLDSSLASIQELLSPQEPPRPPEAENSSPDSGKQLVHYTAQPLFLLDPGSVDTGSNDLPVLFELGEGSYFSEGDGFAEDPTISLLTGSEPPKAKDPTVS
# How it was run: as §1
# [13] = target: T8, SPIC (Homo sapiens, UniProt Q8N5J4 1-248); conditions: protein: recombinant; tags: N-terminal GST; dsDNA, one strand shown
# T8 sequence: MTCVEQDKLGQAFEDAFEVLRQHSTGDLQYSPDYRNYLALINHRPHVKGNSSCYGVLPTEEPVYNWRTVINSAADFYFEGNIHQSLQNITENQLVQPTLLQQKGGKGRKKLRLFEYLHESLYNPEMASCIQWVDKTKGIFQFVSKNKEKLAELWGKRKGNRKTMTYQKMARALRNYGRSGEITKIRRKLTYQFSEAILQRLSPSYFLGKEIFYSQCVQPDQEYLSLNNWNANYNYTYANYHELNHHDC
# How it was run: as §1
# [14] = target: ELF4 (Homo sapiens, UniProt Q99607 1-663); conditions: protein: recombinant; tags: N-terminal GST; dsDNA, one strand shown
# Chain of ELF4 (Q99607 whole entry): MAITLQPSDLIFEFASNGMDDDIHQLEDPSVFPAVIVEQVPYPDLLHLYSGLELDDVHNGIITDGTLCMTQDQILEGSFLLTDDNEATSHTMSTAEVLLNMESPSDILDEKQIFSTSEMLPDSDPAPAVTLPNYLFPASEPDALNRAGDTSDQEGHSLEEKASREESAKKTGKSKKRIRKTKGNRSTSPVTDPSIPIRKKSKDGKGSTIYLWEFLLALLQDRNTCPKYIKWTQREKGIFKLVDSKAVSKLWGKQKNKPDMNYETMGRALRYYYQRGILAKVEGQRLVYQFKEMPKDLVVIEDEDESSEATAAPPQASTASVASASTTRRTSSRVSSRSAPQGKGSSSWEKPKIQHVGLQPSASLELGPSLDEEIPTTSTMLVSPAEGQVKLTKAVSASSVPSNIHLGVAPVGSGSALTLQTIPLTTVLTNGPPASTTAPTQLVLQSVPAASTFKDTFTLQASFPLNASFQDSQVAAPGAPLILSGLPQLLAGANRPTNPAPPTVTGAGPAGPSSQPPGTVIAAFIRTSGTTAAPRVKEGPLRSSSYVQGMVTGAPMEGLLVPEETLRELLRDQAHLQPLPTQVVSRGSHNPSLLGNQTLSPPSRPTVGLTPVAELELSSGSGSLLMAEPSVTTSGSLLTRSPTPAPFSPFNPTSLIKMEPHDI
# How it was run: as §1
# [15] = target: T9, ELK4 (Homo sapiens, UniProt P28324-2 1-405); conditions: protein: recombinant; tags: N-terminal GST; dsDNA, one strand shown
# T9 sequence: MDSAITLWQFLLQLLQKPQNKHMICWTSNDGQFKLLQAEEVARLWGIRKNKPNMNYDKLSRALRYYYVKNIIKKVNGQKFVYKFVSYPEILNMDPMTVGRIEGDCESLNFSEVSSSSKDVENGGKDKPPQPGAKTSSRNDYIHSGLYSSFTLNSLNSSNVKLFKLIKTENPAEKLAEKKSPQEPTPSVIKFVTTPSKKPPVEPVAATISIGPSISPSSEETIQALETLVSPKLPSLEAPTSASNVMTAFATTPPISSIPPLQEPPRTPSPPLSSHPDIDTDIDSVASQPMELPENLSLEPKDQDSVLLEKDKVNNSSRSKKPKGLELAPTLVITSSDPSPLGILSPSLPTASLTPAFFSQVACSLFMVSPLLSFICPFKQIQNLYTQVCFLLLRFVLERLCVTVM
# How it was run: as §1
# [16] = target: T10, ETV2 (Homo sapiens, UniProt O00321 1-342); conditions: protein: recombinant; tags: N-terminal GST; dsDNA, one strand shown
# T10 sequence: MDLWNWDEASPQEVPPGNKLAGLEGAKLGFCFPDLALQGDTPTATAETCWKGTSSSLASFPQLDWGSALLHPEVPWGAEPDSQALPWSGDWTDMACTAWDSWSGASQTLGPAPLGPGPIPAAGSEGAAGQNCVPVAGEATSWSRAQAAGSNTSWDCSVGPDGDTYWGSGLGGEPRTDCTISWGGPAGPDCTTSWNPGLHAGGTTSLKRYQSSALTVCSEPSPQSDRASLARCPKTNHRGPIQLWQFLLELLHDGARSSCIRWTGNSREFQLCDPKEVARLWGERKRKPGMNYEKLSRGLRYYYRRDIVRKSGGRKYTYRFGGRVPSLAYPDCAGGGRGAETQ
# How it was run: as §1
# [17] = target: T11, ELF3 (Homo sapiens, UniProt P78545 1-371); conditions: protein: recombinant; tags: N-terminal GST; dsDNA, one strand shown
# T11 sequence: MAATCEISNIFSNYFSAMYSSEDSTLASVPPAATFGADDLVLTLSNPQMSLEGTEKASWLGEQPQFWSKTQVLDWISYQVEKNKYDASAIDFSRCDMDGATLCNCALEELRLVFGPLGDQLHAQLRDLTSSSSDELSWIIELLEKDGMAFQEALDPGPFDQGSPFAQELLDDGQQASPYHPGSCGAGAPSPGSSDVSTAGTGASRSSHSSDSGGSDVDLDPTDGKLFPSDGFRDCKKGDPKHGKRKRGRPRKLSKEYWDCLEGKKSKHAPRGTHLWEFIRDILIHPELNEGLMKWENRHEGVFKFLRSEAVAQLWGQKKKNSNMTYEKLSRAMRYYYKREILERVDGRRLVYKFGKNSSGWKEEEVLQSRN
# How it was run: as §1
# [18] = target: CRX (Homo sapiens, UniProt O43186 1-299); conditions: protein: recombinant; tags: N-terminal GST; dsDNA, one strand shown
# Chain of CRX (O43186 whole entry): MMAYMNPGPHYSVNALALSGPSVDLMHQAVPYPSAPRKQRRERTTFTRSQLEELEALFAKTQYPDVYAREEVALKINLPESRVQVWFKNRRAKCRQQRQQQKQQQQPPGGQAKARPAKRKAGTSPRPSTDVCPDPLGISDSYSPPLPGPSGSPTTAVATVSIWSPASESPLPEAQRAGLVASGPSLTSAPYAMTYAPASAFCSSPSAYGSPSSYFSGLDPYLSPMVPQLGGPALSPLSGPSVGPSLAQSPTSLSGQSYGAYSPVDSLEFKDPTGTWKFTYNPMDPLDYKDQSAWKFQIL
# How it was run: as §1
# [19] = target: ETV1 (Homo sapiens, UniProt P50549 1-477); conditions: protein: recombinant; tags: N-terminal GST; dsDNA, one strand shown
# Chain of ETV1 (P50549 whole entry): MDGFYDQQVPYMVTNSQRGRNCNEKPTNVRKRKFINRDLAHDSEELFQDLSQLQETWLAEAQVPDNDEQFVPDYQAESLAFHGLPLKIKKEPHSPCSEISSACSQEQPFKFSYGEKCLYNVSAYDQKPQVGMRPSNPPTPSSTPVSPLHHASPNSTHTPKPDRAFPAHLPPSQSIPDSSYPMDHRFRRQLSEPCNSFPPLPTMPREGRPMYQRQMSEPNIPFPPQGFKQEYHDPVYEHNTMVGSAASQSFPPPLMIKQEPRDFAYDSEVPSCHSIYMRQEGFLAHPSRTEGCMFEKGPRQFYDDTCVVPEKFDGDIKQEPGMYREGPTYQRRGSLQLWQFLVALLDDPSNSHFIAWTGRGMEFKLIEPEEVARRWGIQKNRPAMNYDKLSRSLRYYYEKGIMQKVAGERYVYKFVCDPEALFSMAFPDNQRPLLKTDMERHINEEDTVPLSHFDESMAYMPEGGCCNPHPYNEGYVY
# How it was run: as §1
sequence,measurement,setting,value
TACTGC,binding signal,[1],"1.22 fold enrichment (6-mer frequency, TF over GST control)"
same,binding signal,[2],"1.22 fold enrichment (6-mer frequency, TF over GST control)"
same,binding signal,[3],"1.17 fold enrichment (6-mer frequency, TF over GST control)"
same,binding signal,[4],"1.25 fold enrichment (6-mer frequency, TF over GST control)"
same,binding signal,[5],"1.24 fold enrichment (6-mer frequency, TF over GST control)"
same,binding signal,[6],"1.3 fold enrichment (6-mer frequency, TF over GST control)"
same,binding signal,[7],"1.24 fold enrichment (6-mer frequency, TF over GST control)"
same,binding signal,[8],"1.13 fold enrichment (6-mer frequency, TF over GST control)"
same,binding signal,[9],"1.1 fold enrichment (6-mer frequency, TF over GST control)"
same,binding signal,[10],"1.24 fold enrichment (6-mer frequency, TF over GST control)"
same,binding signal,[11],"1.32 fold enrichment (6-mer frequency, TF over GST control)"
same,binding signal,[12],"1.1 fold enrichment (6-mer frequency, TF over GST control)"
same,binding signal,[13],"1.29 fold enrichment (6-mer frequency, TF over GST control)"
same,binding signal,[14],"1.22 fold enrichment (6-mer frequency, TF over GST control)"
same,binding signal,[15],"1.17 fold enrichment (6-mer frequency, TF over GST control)"
same,binding signal,[16],"1.09 fold enrichment (6-mer frequency, TF over GST control)"
same,binding signal,[17],"1.34 fold enrichment (6-mer frequency, TF over GST control)"
same,binding signal,[18],"1.17 fold enrichment (6-mer frequency, TF over GST control)"
same,binding signal,[19],"1.08 fold enrichment (6-mer frequency, TF over GST control)"
